Results taken from PubChem BioAssay (NCATS).
Inconclusive results are not listed. The source made the active and inactive calls. Calls come from the whole dose curve; as a rule, active = well fitted curve in either direction with a large enough effect (not every such curve was filed as active); inconclusive = small, poorly fitted or top-dose-only effect, or another doubt; inactive = flat fitted curve, though single readings scatter.

Assay: AP1 Signaling Pathway (AID 357)
Conditions: ME-180 AP-1-bla reporter, EGF-induced, beta-lactamase ratio, 5 h; at 17.2 µM (top of the series) unless noted
In short: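 ME-180 cells with beta-lactamase reporter under AP-1 response element, stimulated with EC50 EGF; compounds tested in titration series, 5 h at 37 °C. CCF4 substrate added 2.5 h at room temperature; 460/530 nm emission ratio gave %activity and AC50.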
% is set by controls: 0 for no effect and ±100 for the full control effect.

Row | Structure (SMILES) | activity change, negative = inhibition
1 | O=C(C1=C(O)C(=O)N(c2ncccn2)C1c1cccc(Cl)c1)c1ccco1 (centres undefined) | -4.37% (inactive)
2 | Cc1nc(NCCCO)c(C#N)c2c1COC(C)(C)C2 | -14.2% (inactive)
3 | CNS(=O)(=O)c1cccc2nsnc12 | 6.07% (inactive)
4 | Cc1cc(=O)oc(C)c1C(=O)Nc1ccc2nsnc2c1 | 6.72% (inactive)
5 | CCN(CC)CCn1c(O)c(N=O)c2ccccc21 | 90.5% [activator] (active)
6 | COc1ccccc1C1(CC(=O)N2CCOCC2)CCOC(C(C)C)C1 (centres undefined) | 3.63% (inactive)
7 | CCCNC(=O)N(C)c1nncnc1C(=O)NC | -9.23% (inactive)
8 | Cc1cc(O)c(C(C)C)cc1N=C1CSC(=O)N1 | -11.9% (inactive)
9 | COc1cc(C(=O)Nc2ccccn2)cc(OC)c1OC | 1.72% (inactive)
10 | Cc1nc2sc(C)c(C)c2c(=O)o1 | -1.58% (inactive)
11 | CCCCc1nc(N2CCOCC2)c(C#N)c2c1COC(C)(C)C2 | -27.7% (inactive)
12 | COc1ccccc1NC(=O)CSc1nnc(-c2ccc(NC(C)=O)cc2)n1C | -3.49% (inactive)
13 | COC(=O)CSCC(=O)Nc1cc2c(cc1C(C)=O)OCO2 | -1.75% (inactive)
14 | CCOC(=O)c1c(C(F)(F)C(F)(F)C(F)(F)C(F)(F)F)n[nH]c1C | 4.08% (inactive)
15 | O=C(c1cc(N2CCCCC2)nc2ccccc12)N1CCOCC1 | -15.6% (inactive)
16 | CCOC(=O)CNC(=O)CNC(=O)c1ccc(OC)cc1 | 8.37% (inactive)
17 | CC(C)C(C(=O)Nc1ncn[nH]1)N1C(=O)c2ccccc2C1=O (centres undefined) | 21.4% (inactive)
18 | O=C1[C@@H]2[C@H](C(=O)N1O)[C@H]1C=C[C@@H]2C1 | 5.39% (inactive)
19 | COc1cc(C2C(C(=O)c3cccs3)=C(O)C(=O)N2c2cc(C)on2)ccc1O (centres undefined) | -2.96% (inactive)
20 | CCOc1ccc(C2/C(=C(/O)c3ccc(F)cc3)C(=O)C(=O)N2CCCN(C)C)cc1 (centres undefined) | 10.1% (inactive)
21 | Cc1ccc2[nH]c(CCN(C)C)c(CC#N)c2c1 | 12.9% (inactive)
22 | CCCCC(CCC(=O)Nc1ccc(C(=O)OCC)cc1)C(=O)O (centres undefined) | -10.4% (inactive)
23 | C=C(C)C1Cc2c(C)nn(-c3nc(C)cc(C)n3)c2C1 (centres undefined) | -4.28% (inactive)
24 | COc1ccc(OC)c(N=C(C)C2=C(O)COC2=O)c1 | -4.74% (inactive)
